Values joined by “and” are separate entries in the source; they are usually repeats but may differ in a detail not shown here. Identical values can stand only once. Active and inactive are the calls of the source. Unless noted, how the calls were made is not given here.
Legend:
[1] = tested on: Wnt5a (protein binding on small-molecule microarray); experiment: small molecules binding Wnt5a protein – biophysical, small-molecule microarray, 635/667 nm fluorescence, primary screen (AID 1142); details: 635 nm fluorescence, higher = more signal;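 further: fluorescence read at 667 nm with signal to noise per printed feature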
[2] = ATP-based viability of Huh7 replicon cells – cell-based, CellTiter-Glo luminescence, basal, 48 h, cytotoxicity control for HCV replication inhibitor project, primary screen (AID 1143); details: higher = more signal, called active from +8 up or from −8 down;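 further: Huh7 hepatoma cells carrying a hepatitis C replication reporter with no stimulus; test concentration not given here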
[3] = Pseudomonas biofilm growth suppression – PAO1 strain, BacTiter-Glo luminescence, LB-PBS, primary screen (AID 1144); details: P. aeruginosa PAO1 biofilm, 12 h, higher = more signal
[4] = basal CRE-LacZ reporter activity in PC12 – cell-based, unstimulated, primary screen (AID 1145); details: no forskolin, luminescence, 4.5 h, higher = more signal, called active from +8 up or from −8 down
[5] = forskolin-driven CRE-LacZ activity in PC12 – cell-based, CRE-LacZ reporter, forskolin-stimulated, primary screen (AID 1146); details: luminescence, 4.5 h, higher = more signal, called active from +8 up or from −8 down;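 further: PC12 cells with 6xCRE LacZ reporter stimulated by forskolin 10 µM; beta-galactosidase reporter signal reflecting CREB driven transcription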
[6] = molecular target: Streptavidin (Streptomyces avidinii) (UniProt P22629); experiment: compounds binding control protein streptavidin – biophysical, small-molecule microarray, 635/667 nm fluorescence, artefact control for SMM compound annotation, primary screen (AID 1147); details: higher = more signal;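 further: signal reflects streptavidin binding to arrayed compounds as a control protein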
Sequence of Streptavidin (Streptomyces avidinii) (P22629 whole entry, looked up): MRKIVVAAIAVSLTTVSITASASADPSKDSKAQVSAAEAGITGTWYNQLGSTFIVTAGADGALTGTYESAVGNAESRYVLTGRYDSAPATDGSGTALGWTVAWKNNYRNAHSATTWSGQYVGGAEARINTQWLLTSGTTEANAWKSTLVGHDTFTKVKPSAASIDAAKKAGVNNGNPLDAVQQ

[7] = probe aInhba binding on compound microarray – biochemical, small-molecule microarray, 635/667 nm fluorescence, primary screen (AID 1148); details: higher = more signal;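 further: score merges 667nm spot fluorescence with signal-to-noise for antibody binding to printed compounds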
Torsin-1A (Homo sapiens) [8] = molecular target: Torsin-1A (Homo sapiens) (UniProt O14656); experiment: TOR1A wild-type binding on microarray – cell lysate, small-molecule microarray, lysate, 635/667 nm, primary screen (AID 1149); details: COS7 hTOR1A-WT lysate, 635 nm fluorescence, higher = more signal
Sequence of Torsin-1A (Homo sapiens) (O14656 whole entry, looked up): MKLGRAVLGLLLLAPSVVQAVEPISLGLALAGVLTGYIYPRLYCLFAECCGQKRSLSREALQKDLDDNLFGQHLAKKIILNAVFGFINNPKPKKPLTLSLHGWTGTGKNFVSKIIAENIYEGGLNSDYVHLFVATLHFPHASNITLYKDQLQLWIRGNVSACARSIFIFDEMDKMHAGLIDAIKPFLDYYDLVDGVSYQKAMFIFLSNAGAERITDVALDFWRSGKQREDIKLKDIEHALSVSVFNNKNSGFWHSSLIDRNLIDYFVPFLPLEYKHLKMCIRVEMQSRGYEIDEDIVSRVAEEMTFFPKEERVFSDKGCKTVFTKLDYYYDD

Torsin-1A (Homo sapiens) [9] = molecular target: Torsin-1A (Homo sapiens) (UniProt O14656); experiment: torsin A mutant lysate binding on microarrays – cell lysate, small-molecule microarray, COS7 lysate, 635/667 nm fluorescence, primary screen (AID 1150); details: COS7 hTOR1A mutant lysate, 635 nm fluorescence, higher = more signal;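 further: score pools 667 nm emission and signal to noise measuring lysate protein binding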
[10] = tested on: Sonic hedgehog protein (Shh); experiment: Sonic hedgehog microarray binding compounds – biochemical, small-molecule microarray, 635/667 nm fluorescence, primary screen (AID 1151); details: 635 nm fluorescence, higher = more signal;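 further: Shh protein binding to compounds spotted on small-molecule microarray slides; score combines spot fluorescence intensity with signal-to-noise across triplicate slides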
[11] = optical density shifts of acrAB sulA E. coli – strain DRC41, OD650, 48 h, E. coli filamentation inducer project, primary screen (AID 1152); details: higher = more signal, called active from +8 up or from −8 down;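 further: E. coli MC1000 strain DRC41 lacking acrAB efflux pump and sulA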
[12] = probe aLefty1 binding on compound microarray – biochemical, small-molecule microarray, 635/667 nm fluorescence, primary screen (AID 1153); details: higher = more signal;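 further: score merges spot fluorescence with signal-to-noise ratio from the scanned slide images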
[13] = plasmodial surface anion channel blockers, osmotic lysis – cell-based, P. falciparum Indochina, OD700, 1 h, primary screen (AID 1154); details: P. falciparum Indochina infected RBC osmotic lysis, higher = more signal, called active from +8 up or from −8 down
[14] = plasmodial surface anion channel blockers, osmotic lysis – cell-based, P. falciparum Indochina, OD700, 2 h, primary screen (AID 1155);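 further: lysis reports solute entry through the parasite surface anion channel PSAC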; details: P. falciparum Indochina infected erythrocytes, higher = more signal, called active from +8 up or from −8 down
[15] = changes in parasitized red cell lysis, either direction – P. falciparum Indochina, OD700, 3 h, PSAC antagonist project, primary screen (AID 1156); details: P. falciparum-infected erythrocytes, osmotic lysis, higher = more signal, called active from +8 up or from −8 down
[16] = plasmodial surface anion channel blockers, osmotic lysis – cell-based, P. falciparum Indochina, OD700, 18 h, primary screen (AID 1157); details: P. falciparum Indochina infected erythrocytes, osmotic lysis OD700, 18 h; higher = more signal, called active from +8 up or from −8 down
[17] = S6 kinase pathway phospho-S6 level changes – cell-based, A549, cytoblot, luminescence, serum-stimulated, primary screen (AID 1158); details: 5 h, higher = more signal;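 further: serum-stimulated A549 lung adenocarcinoma cells; signal is phosphorylated S6 detected by cytoblot immunostaining with HRP secondary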
[18] = molecular target: NADPH oxidase 2 (Homo sapiens) (UniProt P04839); experiment: compounds shifting NOX2 Amplex Red fluorescence – cell-based, HEK293-NOX2, PMA-stimulated, NOX inhibitor project, primary screen (AID 1159); details: 45 min, higher = more signal, called active from +8 up or from −8 down; further: test concentration not given here
Sequence of NADPH oxidase 2 (Homo sapiens) (P04839 whole entry, looked up): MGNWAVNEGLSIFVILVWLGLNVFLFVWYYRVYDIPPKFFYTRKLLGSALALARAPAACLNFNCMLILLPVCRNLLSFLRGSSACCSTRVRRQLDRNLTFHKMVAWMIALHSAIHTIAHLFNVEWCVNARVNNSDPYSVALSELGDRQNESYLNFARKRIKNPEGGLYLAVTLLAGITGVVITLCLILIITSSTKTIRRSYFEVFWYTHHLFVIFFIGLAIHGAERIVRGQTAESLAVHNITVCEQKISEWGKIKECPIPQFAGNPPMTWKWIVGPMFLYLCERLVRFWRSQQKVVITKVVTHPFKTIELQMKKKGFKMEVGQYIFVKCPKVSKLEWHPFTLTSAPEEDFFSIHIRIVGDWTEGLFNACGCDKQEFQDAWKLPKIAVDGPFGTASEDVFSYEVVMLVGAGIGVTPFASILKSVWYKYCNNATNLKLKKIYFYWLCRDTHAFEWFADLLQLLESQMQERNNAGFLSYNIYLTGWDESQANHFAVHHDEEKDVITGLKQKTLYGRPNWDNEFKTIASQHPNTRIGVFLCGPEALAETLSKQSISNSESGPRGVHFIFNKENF

[19] = molecular target: NADPH oxidase 4 (Homo sapiens) (UniProt Q9NPH5); experiment: compounds shifting NOX4 Amplex Red fluorescence – cell-based, HEK293-NOX4, tetracycline-induced, NOX inhibitor project, primary screen (AID 1160); details: HEK293-NOX4, Amplex Red H2O2 fluorescence, 45 min; higher = more signal, called active from +8 up or from −8 down
Sequence of NADPH oxidase 4 (Homo sapiens) (Q9NPH5 whole entry, looked up): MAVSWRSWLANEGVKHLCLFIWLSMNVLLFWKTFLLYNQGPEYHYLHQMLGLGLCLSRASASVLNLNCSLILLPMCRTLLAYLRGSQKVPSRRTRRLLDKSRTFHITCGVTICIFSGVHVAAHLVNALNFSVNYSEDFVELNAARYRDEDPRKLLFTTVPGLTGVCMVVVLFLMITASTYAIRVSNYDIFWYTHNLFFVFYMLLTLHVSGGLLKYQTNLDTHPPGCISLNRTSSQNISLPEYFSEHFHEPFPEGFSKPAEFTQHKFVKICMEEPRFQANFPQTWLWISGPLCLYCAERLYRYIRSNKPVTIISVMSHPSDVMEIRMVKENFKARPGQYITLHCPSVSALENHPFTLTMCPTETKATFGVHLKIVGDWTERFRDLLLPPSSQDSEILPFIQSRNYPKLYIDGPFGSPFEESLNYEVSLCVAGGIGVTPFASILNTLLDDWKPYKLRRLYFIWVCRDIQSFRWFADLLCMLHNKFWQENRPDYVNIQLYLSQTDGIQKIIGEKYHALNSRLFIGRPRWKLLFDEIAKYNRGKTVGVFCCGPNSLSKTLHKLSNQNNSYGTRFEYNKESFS

[20] = molecular target: NADPH oxidase 5 (Homo sapiens) (UniProt Q96PH1); experiment: compounds shifting NOX5 Amplex Red fluorescence – cell-based, HEK293-NOX5, NOX inhibitor project, primary screen (AID 1161); details: HEK293-NOX5, ionomycin, 45 min, higher = more signal
Sequence of NADPH oxidase 5 (Homo sapiens) (Q96PH1 whole entry, looked up): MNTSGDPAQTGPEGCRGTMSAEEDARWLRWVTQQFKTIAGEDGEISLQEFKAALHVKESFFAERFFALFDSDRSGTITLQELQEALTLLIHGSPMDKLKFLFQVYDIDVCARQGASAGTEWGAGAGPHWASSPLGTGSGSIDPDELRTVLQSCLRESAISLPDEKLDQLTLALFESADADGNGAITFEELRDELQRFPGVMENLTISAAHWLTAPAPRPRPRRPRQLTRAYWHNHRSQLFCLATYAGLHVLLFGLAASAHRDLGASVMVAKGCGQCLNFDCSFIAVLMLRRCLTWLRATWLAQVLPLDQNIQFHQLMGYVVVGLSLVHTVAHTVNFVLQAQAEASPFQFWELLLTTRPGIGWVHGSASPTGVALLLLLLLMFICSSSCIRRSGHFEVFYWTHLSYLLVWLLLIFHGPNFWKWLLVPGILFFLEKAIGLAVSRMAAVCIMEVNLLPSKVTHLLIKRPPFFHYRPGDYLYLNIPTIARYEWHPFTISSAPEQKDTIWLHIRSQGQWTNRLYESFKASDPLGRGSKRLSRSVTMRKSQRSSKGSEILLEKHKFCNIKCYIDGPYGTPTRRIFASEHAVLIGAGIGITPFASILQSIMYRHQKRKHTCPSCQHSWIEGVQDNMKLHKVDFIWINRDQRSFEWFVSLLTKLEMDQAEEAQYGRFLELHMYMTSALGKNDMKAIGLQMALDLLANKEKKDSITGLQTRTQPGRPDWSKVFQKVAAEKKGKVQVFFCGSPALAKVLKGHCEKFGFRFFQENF

Row | Structure (SMILES) | composite z-score [1] | z-score [2] | z-score [3] | z-score [4] | z-score [5] | composite z-score [6] | composite z-score [7] | composite z-score (Torsin-1A (Homo sapiens) [8]) | composite z-score (Torsin-1A (Homo sapiens) [9]) | composite z-score [10] | z-score [11] | composite z-score [12] | z-score [13] | z-score [14] | z-score [15] | z-score [16] | z-score [17] | z-score [18] | z-score [19] | z-score [20]
1 | C=CCN(CCCC)C(=O)C1N(c2c(Cl)cccc2CO)C(=O)C2C(C(=O)O)C3C=CC21O3 (centres undefined) | -0.77 and -0.986 | -0.0286 (inactive) and -0.784 (inactive) | 0.0942 (inactive) and -2.19 (inactive) | -0.887 (inactive) and -1.3 (inactive) | -0.718 (inactive) and -0.285 (inactive) | -1.03 and -2 | -0.231 and 0.72 | -1.67 and 1.69 | -0.696 and 0.827 | -0.979 and -1.17 | -0.074 (inactive) and 2.24 (inactive) | -0.0544 and 0.452 | 1.2 (inactive) and 1.94 (inactive) | 1.05 (inactive) and 0.871 (inactive) | 0.116 (inactive) and 0.127 (inactive) | 0.162 (inactive) and 0.432 (inactive) | -0.352 and 0.113 | 0.6 (inactive) and 0.353 (inactive) | -0.381 (inactive) and -0.863 (inactive) | -0.708 and 0.0892
2 | CCCC[C@@H]1CN2[C@H](c3ccc(Br)cc3)[C@@H](C)CC[C@H]2C(=O)O1 | -0.134 and -0.107 | -0.394 (inactive) and -0.261 (inactive) | -0.379 (inactive) and -0.292 (inactive) | -0.343 (inactive) and 0.285 (inactive) | 0.903 (inactive) and 0.466 (inactive) | -0.13 and 0.159 | -0.261 and -0.0531 | 0.0781 and 0.436 | 0.516 and -0.16 | 0.11 and 0.152 | 0.469 (inactive) and -0.0124 (inactive) | -0.308 and -0.0132 | 1.56 (inactive) and 1.12 (inactive) | 0.395 (inactive) and 0.586 (inactive) | 1.2 (inactive) and -0.241 (inactive) | 0.492 (inactive) and 0.318 (inactive) | 0.57 and -0.262 | 0.203 (inactive) and -0.527 (inactive) | 0.332 (inactive) and -0.0635 (inactive) | -0.884 and -1.79
3 | O=C1[C@H]2[C@H]3[C@H](O)[C@H](O)CC(=NOCc4ccccc4)[C@H]3CC[C@H]2C(=O)N1Cc1ccccc1 | 0.0003 | -5.42 (inactive) | -0.788 (inactive) | 0.796 (inactive) | 0.888 (inactive) | 0.725 | -0.257 | 0.119 | 0.358 | 0.659 | -0.925 (inactive) | 0.0037 | 5.58 (inactive) | 0.42 (inactive) | 0.224 (inactive) | -0.456 (inactive) | 0.741 | -1.14 (inactive) | -2.92 (inactive) | -2.42
4 | COC(=O)C1=C(C)N(Cc2ccccc2)C2=C(C(=O)c3ccccc3)[C@H](c3ccccc3)[C@@](O)(C(=O)OC)C(=O)N2[C@@H]1c1ccccc1 | 0.0925 and 0.179 | -2.35 (inactive) and 0.428 (inactive) | -1.1 (inactive) and -0.472 (inactive) | 3.09 (inactive) and -0.989 (inactive) | 0.415 (inactive) and -1.18 (inactive) | 0.077 and -0.118 | 0.0173 and -0.224 | 0.0486 and 0.0903 | 0.483 and -0.0314 | 0.557 and 0.757 | 0.809 (inactive) and 0.498 (inactive) | -0.234 and -0.168 | 1.74 (inactive) and 0.552 (inactive) | 0.852 (inactive) and 0.417 (inactive) | -0.326 (inactive) and -0.171 (inactive) | 0.442 (inactive) and 0.39 (inactive) | 0.533 and -0.266 | 1.06 (inactive) and 0.0122 (inactive) | 0.59 (inactive) and -0.238 (inactive) | 1.59 and 0.157
5 | CC[C@@H]1C(Sc2ccccc2)C(C(=O)O)[C@H](c2ccc(C)cc2)N1S(=O)(=O)c1ccc(C)cc1 (some centres undefined) | 0.142 and 0.0997 | -0.318 (inactive) and -2.15 (inactive) | 0.281 (inactive) and 0.139 (inactive) | -0.574 (inactive) and -0.415 (inactive) | -0.0531 (inactive) and -0.545 (inactive) | 1.46 and 1.59 | -0.025 and -0.0736 | 1.19 and 0.429 | 1.5 and -0.0197 | 0.801 and -0.436 | -1.08 (inactive) and -0.135 (inactive) | 0.417 and -0.214 | 0.519 (inactive) and -0.178 (inactive) | 0.677 (inactive) and -0.514 (inactive) | -0.0111 (inactive) and -0.657 (inactive) | 0.683 (inactive) and -2.21 (inactive) | -0.473 and 0.388 | 0.668 (inactive) and 0.333 (inactive) | 0.464 (inactive) and 0.356 (inactive) | 2.07 and 0.173
6 | CO[C@@H]1COC(=O)[C@H](Cc2ccccc2)NC(=O)CC=C[C@@H](C)[C@H](OC)COC(=O)[C@@H](C)NC(=O)CC=C[C@H]1C | -0.21 and 0.189 | -0.656 (inactive) and -1.53 (inactive) | – | 0.345 (inactive) and -0.39 (inactive) | -0.95 (inactive) and -1.65 (inactive) | -0.0436 and -0.304 | -0.0986 and -0.319 | 1.37 and 0.668 | 0.671 and 0.335 | 2.07 and 1.98 | -0.582 (inactive) and 0.887 (inactive) | -0.0536 and -0.425 | -0.712 (inactive) and -0.142 (inactive) | -0.999 (inactive) and -0.463 (inactive) | 0.932 (inactive) and 0.0469 (inactive) | -2.07 (inactive) and -1.44 (inactive) | 0.758 and 0.682 | 0.0254 (inactive) and -0.582 (inactive) | 0.859 (inactive) and 0.551 (inactive) | -0.106 and 0.66
7 | C=CCN(C(=O)C1N(CCOCCO)C(=O)C2C(C(=O)O)C3C=CC21O3)c1ccc(OC)cc1 (centres undefined) | -0.571 and -0.317 | -0.769 (inactive) and -0.89 (inactive) | 0.0762 (inactive) and 0.0838 (inactive) | 0.329 (inactive) and 0.463 (inactive) | 0.373 (inactive) and -0.121 (inactive) | -1.35 and -1.27 | -0.186 and -0.296 | -1.81 and -2.21 | -1.91 and -1.9 | -1.31 and -0.761 | 0.168 (inactive) and 0.839 (inactive) | -0.262 and -0.243 | -0.586 (inactive) and -1.15 (inactive) | 0.0933 (inactive) and -0.0778 (inactive) | -1.1 (inactive) and -0.285 (inactive) | -0.0612 (inactive) and -0.161 (inactive) | 1.4 and -0.338 | 0.073 (inactive) and 0.856 (inactive) | -0.509 (inactive) and -0.782 (inactive) | 0.624 and -0.275
8 | CO[C@H]1COC(=O)CC=C[C@@H](C)COC(=O)[C@H](CCSC)NC(=O)CC=C[C@@H]1C | 0.748 and 0.382 | -1.11 (inactive) and -1.94 (inactive) | -0.2 (inactive) | -0.473 (inactive) and 0.882 (inactive) | -0.367 (inactive) and -0.742 (inactive) | -0.909 and -1.04 | -0.0645 and -0.341 | 3.27 and 3.04 | 3.74 and 3.09 | 1.74 and 2.35 | -0.949 (inactive) and -0.0368 (inactive) | -0.188 and 0.32 | -0.304 (inactive) and 0.171 (inactive) | -0.237 (inactive) and 0.588 (inactive) | -0.425 (inactive) and -0.189 (inactive) | 0.256 (inactive) and -0.0409 (inactive) | 0.676 and 0.163 | 1.07 (inactive) and -1.99 (inactive) | -0.824 (inactive) and 0.413 (inactive) | -0.812 and -0.479

— PubChem BioAssay
